For 69 sequences, z-score results are on record in PubChem BioAssay AID1508600 (Functional Genomics Laboratory (NCATS/FGL), 2020).

Screen size: about 53,000 sequences; about 3,700 (7%) were called active. This is one part of a sample in which actives are shown more often than they occur. A number with no mark means an inactive call.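 Rule for the calls: active = gene knockdowns whose robust z-score for IL-1 alpha signal is at least 2 or at most -2, so actives lie on both sides; inactive = the rest.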

The experiment is described as follows: Components of the Cytosolic LPS Sensing Pathway: Gene Identification via Genome-wide siRNA Screen.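 Note: robust z of the log signal after scaling to non-targeting control siRNA wells of the plate.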 The note with it: RAW264.7 macrophages, IL-1a HTRF, actives lie on both sides, screened at 100 nM (by protocol), cells primed 5 h with Pam3CSK4 first. The method, boiled down: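 Three distinct siRNAs per gene were tested singly at 100 nM in RAW264.7 macrophages. Following Pam3CSK4 priming and 24 hour LipidA transfection, IL-1a secretion was read by HTRF.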
(In general: Time-resolved FRET reads energy transfer from a long-lived donor to a nearby acceptor.)
Regarding GCUAGGAUUUCAGCAUAUATT against Adra1a, the z-score was 0.29.
Regarding GGAAAUGUUGAAUCUUGCUTT against Mfsd4a, the z-score is 0.0725.
The result for GCUCAUCUCCUUGAAUUCATT against Agbl5 reads 0.31.
The result for GGUUUGAGAAUUUGAAGGUTT against Map2k3os reads 0.273.
Then GGAUUUGGAAAAUUGAUGCTT against Ahi1, with 0.97.
As to GCACUACAUUGUGGCUGUCTT against Itpr3, the z-score was -2.57 (active).
Then CCACUAAUUACAGUAACAUTT against Akr1c20, with -1.11; and GGUGUGGACUAUGAUACCATT against Anxa9, with 0.984.
For CCUGAAAAAAUUUAUCGCCTT against Pcgf3, the z-score was -0.363.
Then GGAUCAGUGCCUUUGGCUATT against Rhoc, with -1.75; and GGAAGAACUUGACCCAGAGTT against Pex16, with 1.31.
On to GCGGGACUGACCUCUUAAUTT against Guk1, for which the z-score is -0.244.
Turning to “GCGAACUUUUACAUUUCGATT against Gmpr”, the z-score is 0.272.
Then GGAUUUUCGAUUCUCUUACTT against Glg1, with 2.25 (active).
The result for GCAGCUUAGUGAUUUGAAATT against Tex21 reads -1.24; that for GCAAGGUGACAUCAGAAGUTT against Flot2, -0.709.
Then CCUGUAGAUUCAAUUAGAGTT against Vkorc1l1, with -0.206; and GGUGAAAUGGAUCGUCCUCTT against Nme8, with -0.926; and GGAACACACAAUUUUAUCATT against 4933436I01Rik, with -2.98 (active).
In the case of GCUUUUGACGAGCAAGCAGTT against Eme1, the z-score is 1.47.
In the case of GGGCAACCUGGUUACACAUTT against Zfp637, the z-score was 1.25.
As for GGACUUCCCGAACUACAUATT against Zfp52, the z-score was 0.0339.
Then CCUCGUAUUAGAUGAUGCATT against Snrpe, with -2.79 (active); and CGCUCUCUCUACAAAGGAUTT against A230052G05Rik, with 0.984; and GGUUUUAAAGCACUUUGUATT against Jazf1, with 0.288.
The result for GGUGAAGACAGAAUUUCCGTT against 1700128F08Rik reads -1.01.
On to GCCAUCACAAUUCUAAUCCTT against Vmn2r123, for which the z-score was -1.54.
For the sequence GCAAUCUGUCCUUCUGUGATT against Olfr1133, the z-score was -0.818.
In the case of GGAGGCUUUUCAGACCAAGTT against 3830406C13Rik, the z-score was 0.334.
For the sequence GGUGCCCAUGCUUGUAGGATT against Cstdc1, the z-score is 2.03 (active).
The result for GCUAUGCUGUUUUAUGUGATT against Synpr reads 0.212.
In the case of CCAGUUUCAGAUCAGAUUATT against Zfp747, the z-score is 0.729.
Then GUACGAAGACUUCUCUAGUTT against Ankrd33b, with 0.101.
The result for GGAUAUCAAGGGAUCAGACTT against Chchd4 reads 0.00163; that for CGUUAGCUGUUAUGAUCUATT against Cept1, 0.203.
The result for GGCUUUUGGAGAAAAAGGATT against Nus1 reads 1.92.
For the sequence GGGAUAAAAACCAUGGUUUTT against Pramel27, the z-score was 0.113.
The result for GGAGCUGAUGACUUCAGGCTT against Mmp19 reads 1.17; that for GCAUGUUGUCGACACAUGCTT against Bcl6, 2.39 (active).
In the case of GGCACAUGGAAUCUUUGAGTT against Edc3, the z-score is -1.65.
Then GGAGGCAUUCGCAUAGACGTT against Tra2a, with 1.68.
The result for GCGGGUAUGAUGGUACCUUTT against Pomt2 reads 1.39; that for GGACACAGACCUUUGUUAATT against Lpar6, -0.0566.
The result for CGUCCUGUCGCUGAUUAAATT against Tcl1 reads 0.323.
On to “CCUAUGUUUGGUGAUUAUGTT against Alg6”, for which the z-score is 0.264.
With CGACAACAAUCUGGCCUAUTT against Ap2s1, the z-score is 2.09 (active).
Consider CCAGCUUUUACCUAAUACCTT against Ggt1, for which the z-score was 0.0683.
Then GGAGAGAAAGAAUUUCAUCTT against Chordc1, with 0.185; and GCACGGCGAAAAAAUCUUCTT against Katnal2, with -0.167; and GGUGUUCCUGGUGAAGCAATT against Camk1g, with 0.875.
As for CCUACUUACUCCUGUAUAATT against Adam3, the z-score is 1.77.
Then GGCAUCGAGAUUUAAUUGATT against Usp27x, with -0.179; and CCGGCUAAAUCACCGUGCUTT against Clpb, with -0.647; and GGUGUUUGUGAAGGAGCAGTT against Fam117a, with 2.98 (active).
As for CGGCUCAUCCGAUAUAUCCTT against Hcn2, the z-score is -1.39.
On to GGUGAAAAUCAAGCUGAAUTT against Smarca2, for which the z-score was 1.36.
Take GGAGAUCUCCAUCAUCACCTT against Usp50: the z-score is -1.52.
As for GCCAGCUAAAGAAGUCUAUTT against Gpr17, the z-score was 2.81 (active).
Then GGUUAUCGCAUUUGGUGGUTT against Olfr1511, with 0.104; and GGAGGCUAUCAGAAGCAUCTT against C130021I20Rik, with 0.762.
The result for GGUCUACUCUUCAUAUCGCTT against Rab3d reads -0.566; that for CCUGUUUAGCAUCUGGGAGTT against Gpr1, 6.24 (active); that for GGCUGAAAUAAAACAAGAATT against Use1, -0.778.
Then GGAUAUUAUGUCUUUGCUATT against Ints2, with 0.499; and GGAAACCCAGAGCAGCAGATT against Tdg, with -1.01; and GGCUGGUAAUUCACUUAAUTT against Kcnk2, with -2.54 (active).
On to GGUCGCACAAGGUAUUAUATT against AI661453, for which the z-score was -0.402.
Regarding GCAAGAUUUAUCCCAGUCGTT against Rnf2, the z-score is -1.83.
With GGACCACUCUGAAUAAGACTT against Ttc12, the z-score is -1.3.
